According to PubChem BioAssay (NCATS):
Results filed as inconclusive are left out. Active and inactive are the calls of the source. Unless noted, calls follow the shape of the dose curve; as a rule, active = well fitted curve in either direction with a large enough effect (not every such curve was filed as active); inconclusive = small, poorly fitted or top-dose-only effect, or another doubt; inactive = flat fitted curve, though single readings scatter.

Legend:
[1] = target: Lysosomal acid glucosylceramidase (Homo sapiens) (UniProt P04062); assay: Glucocerebrosidase-p2 (AID 348; in the data active = potency below about 10 µM; also: potency is read from the fitted curve at half-maximal effect); conditions: purified GBA, blue fluorogenic substrate, 40 min
In short: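 Normal human glucocerebrosidase (0.2 nM) with blue fluorogenic substrate (80 uM final) in citrate/phosphate pH 5.9 with 10mM sodium taurocholate, 0.01% tween-20; 40 min RT, NaOH/glycine stop; fluorescence Ex 365/Em 440; AC50 from a titration from 0.6 nM upwards.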

[2] = AP1 Signaling Pathway (AID 357); conditions: ME-180 AP-1-bla reporter, EGF-induced, beta-lactamase ratio, 5 h; at 7.69 µM (top of the series) unless noted;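 also: ME-180 reporter cells stimulated with EGF at its EC50 level; % is scaled to controls: 0 for no effect and ±100 for the full control effect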
In short: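 Beta-lactamase reporter under AP-1 response element, ME-180 background. Stimulus: EC50 EGF. Compound exposure 5 h, 37 °C. Detection: CCF4, 2.5 h RT, 460/530 nm. Values: AC50 from titration.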

[3] = NFAT Signaling Pathway (AID 444); conditions: Jurkat NFAT-bla M1, carbachol, beta-lactamase ratio, 5 h; at 7.69 µM (top of the series) unless noted;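 also: carbachol stimulus at about its EC50 of 1 µM final; % is scaled to controls: 0 for no effect and ±100 for the full control effect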
In short: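 Read-out: CCF4 FRET ratio (460 nm/530 nm) after 1 h RT dye loading, used for %activity and AC50 from titration series. Cells: Jurkat NFAT-β-lactamase/M1 line, treated with compound plus 1 uM carbachol for 5 h, 37 °C.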

[4] = Stat Signaling Pathway (AID 446); conditions: ME-180 SIE beta-lactamase reporter, IL-6 stimulated, 5 h; at 7.69 µM (top of the series) unless noted;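 also: ME-180 cervical cancer cells given 40 pM IL-6 alongside compound; SIE-controlled beta-lactamase reporter measured as 460/530 nm FRET emission ratio; % is scaled to controls: 0 for no effect and ±100 for the full control effect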
In short: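 Compound effects on IL-6-induced STAT reporter activity were measured in ME-180 cells. After overnight culture, cells were co-treated with 40 pM IL-6 for 5 hrs before beta-lactamase substrate loading at room temperature.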

[5] = target: Glucocorticoid receptor (Homo sapiens) (UniProt P04150); assay: GR-GFP Redistribution (AID 450;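 active = compounds whose dose series gives a full or clear partial fitted curve of increased nuclear translocation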; also: potency is read from the fitted curve at half-maximal effect); conditions: U2OS GR-GFP nuclear translocation, laser cytometry, 2 h
[6] = target: Glucocorticoid receptor (Homo sapiens) (UniProt P04150); assay: GR-EFC Redistribution (AID 451; calls by dose curve; also: potency is read from the fitted curve at half-maximal effect); conditions: CHO-K1 GR-EFC translocation, beta-gal luminescence, 2 h
In short: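 Translocation of GR-ED fusion to nuclear EA restores b-gal, read by luminescence after 1 h room-temperature detection. Engineered CHO-K1 biosensor cells, 1,000/well, exposed 2 h at 37 C to titrations up to 46 uM final.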

[7] = target: Mitogen-activated protein kinase 10 (Mus musculus) (UniProt Q61831); assay: JNK3 AlphaScreen Assay (AID 530); conditions: JNK3 lysate, c-Jun phosphorylation; series mostly up to 11.4 µM;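 also: kinase came from lysate of stimulated human HepG2 cells; signal reports phosphorylation of biotinylated GST-cJun 1-79 at Ser73 with 10 µM ATP; % is scaled to controls: 0 for no effect and ±100 for the full control effect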
In short: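 qHTS titrations with 15 min compound pre-incubation before adding ATP (10 uM final). Read-out: AlphaScreen of Ser73-phosphorylated biotin-GST-cJun using HepG2 lysate JNK3 activated by IL-1β and TNFα.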

[8] = target: 3',5'-cyclic-AMP phosphodiesterase 4B (Homo sapiens) (UniProt Q07343); assay: qHTS Assay for Inhibitors of PDE-IV (AID 607; active = well fitted activation curve with a large enough effect in the main read-out, with a control signal flat, not every such curve was filed as active; also: % of control where 0% means no effect); conditions: HEK293 ACTOne CNG channel cells, membrane potential fluorescence; series mostly up to 22.9 µM
In short: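 ACTOne HEK293 cells carry a modified cAMP-gated CNG channel and express endogenous PDE4; plated 1000 cells/well, compounds up to 22.9 uM final. Membrane-potential dye fluorescence (ex 535/em 590) was read; parental cells received 10 uM forskolin + 100 uM RO 20-1724.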

[9] = target: Cytochrome P450 3A4 (Homo sapiens) (UniProt P08684); assay: qHTS Assay for Activators of Cytochrome P450 3A4 (AID 885; active = well fitted curve in the direction sought with a large enough effect; an effect the other way counts as inactive or inconclusive; also: nearly all actives have a fitted effect of over 65% in size); conditions: recombinant CYP3A4, Luciferin-PPXE luminescence, 60 min; series mostly up to 11.4 µM
In short: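 CYP3A4 activity: Luciferin-PPXE O-dealkylation, 25uM substrate, 200mM KPO4, RT throughout. Read-out is luciferase luminescence; higher values reflect activation.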

[10] = target: Cytochrome P450 2D6 (Homo sapiens) (UniProt P10635); assay: qHTS Assay for Inhibitors and Substrates of Cytochrome P450 2D6 (AID 891; active = well fitted curve in the direction sought with a large enough effect; an effect the other way counts as inactive or inconclusive; also: nearly all actives have a fitted effect of over 60% in size; also: potency is read from the fitted curve at half-maximal effect); conditions: recombinant CYP2D6, luciferin-ME EGE luminescence; series mostly up to 11.4 µM
In short: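 Luminescent read-out of luciferin formed by 5 nM human CYP2D6 demethylating 30 uM Luciferin-ME EGE (Km level) over 60 min at room temperature after NADPH regeneration addition. Data normalized to full inhibition by 1.43 uM quinidine.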

[11] = qHTS Assay for Identification of Small Molecule Agonists for Hypoxia Response Element Signaling Pathway (AID 914; active = well fitted activation curve with a large enough effect in the signal ratio, with a control signal flat, not every such curve was filed as active; the % refers to the signal ratio; also: % of control where 0% means no effect); conditions: ME-180 (cervical carcinoma) HRE-bla reporter, beta-lactamase ratio, CoCl2, 17 h; activation: hits give high values
In short: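 HRE-bla ME-180 assay for agonist-like enhancement of an EC50 CoCl2 stimulus: 17 h at 37 degrees Celsius, CCF4 for 2.5 h, ratiometric 460/530 nm signal converted to %Activity and fitted to AC50.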

[12] = target: Cytochrome P450 2C19 (Homo sapiens) (UniProt P33261); assay: qHTS Assay for Inhibitors and Substrates of Cytochrome P450 2C19 (AID 899; active = well fitted curve in the direction sought with a large enough effect; an effect the other way counts as inactive or inconclusive; also: nearly all actives have a fitted effect of over 60% in size; also: potency is read from the fitted curve at half-maximal effect); conditions: recombinant CYP2C19, luciferin-H EGE luminescence; series mostly up to 11.4 µM
In short: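 5nM enzyme + 10uM Luciferin-H EGE (=KM), 50mM KPO4; cpd pin-transferred, 10 min 37C; NADPH regen, 60 min 37C; stopped w/ luciferin detection reagent, 20 min; luminescence. Normalized to 57uM ketoconazole (AC100).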

3',5'-cyclic-AMP phosphodiesterase 4B (Homo sapiens), sequence (Q07343 whole entry, looked up): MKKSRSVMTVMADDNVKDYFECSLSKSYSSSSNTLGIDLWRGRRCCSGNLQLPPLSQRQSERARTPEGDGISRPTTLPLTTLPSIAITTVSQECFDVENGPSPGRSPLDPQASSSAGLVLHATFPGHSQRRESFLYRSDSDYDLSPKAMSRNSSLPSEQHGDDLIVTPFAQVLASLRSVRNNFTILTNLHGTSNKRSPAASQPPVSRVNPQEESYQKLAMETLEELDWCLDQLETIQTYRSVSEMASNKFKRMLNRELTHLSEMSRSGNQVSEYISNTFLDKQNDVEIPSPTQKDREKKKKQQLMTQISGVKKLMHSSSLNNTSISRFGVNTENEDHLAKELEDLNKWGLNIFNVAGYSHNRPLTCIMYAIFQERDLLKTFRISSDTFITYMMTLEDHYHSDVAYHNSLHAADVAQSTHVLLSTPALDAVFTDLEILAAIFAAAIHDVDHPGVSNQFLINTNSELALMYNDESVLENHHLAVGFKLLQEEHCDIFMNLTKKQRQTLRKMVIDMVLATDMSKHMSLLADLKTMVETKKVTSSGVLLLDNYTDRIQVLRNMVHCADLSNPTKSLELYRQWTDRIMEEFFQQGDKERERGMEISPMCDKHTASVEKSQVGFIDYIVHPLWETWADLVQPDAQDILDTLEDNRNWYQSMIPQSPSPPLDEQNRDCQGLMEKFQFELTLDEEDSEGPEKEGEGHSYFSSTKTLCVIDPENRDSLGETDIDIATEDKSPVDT
Cytochrome P450 2D6 (Homo sapiens), sequence (P10635 whole entry, looked up): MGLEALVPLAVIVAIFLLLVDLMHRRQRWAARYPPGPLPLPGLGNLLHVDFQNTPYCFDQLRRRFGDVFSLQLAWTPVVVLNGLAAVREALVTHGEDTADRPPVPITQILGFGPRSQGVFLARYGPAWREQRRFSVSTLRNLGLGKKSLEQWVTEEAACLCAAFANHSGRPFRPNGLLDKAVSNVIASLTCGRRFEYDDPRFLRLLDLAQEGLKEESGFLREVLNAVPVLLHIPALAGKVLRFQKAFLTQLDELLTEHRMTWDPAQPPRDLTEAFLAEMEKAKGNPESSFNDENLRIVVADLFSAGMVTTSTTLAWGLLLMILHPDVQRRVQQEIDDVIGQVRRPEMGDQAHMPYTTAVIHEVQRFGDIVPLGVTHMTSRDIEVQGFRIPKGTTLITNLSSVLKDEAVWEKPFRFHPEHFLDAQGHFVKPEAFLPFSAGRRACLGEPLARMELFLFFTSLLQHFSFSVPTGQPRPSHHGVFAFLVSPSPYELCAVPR
Cytochrome P450 3A4 (Homo sapiens), sequence (P08684 whole entry, looked up): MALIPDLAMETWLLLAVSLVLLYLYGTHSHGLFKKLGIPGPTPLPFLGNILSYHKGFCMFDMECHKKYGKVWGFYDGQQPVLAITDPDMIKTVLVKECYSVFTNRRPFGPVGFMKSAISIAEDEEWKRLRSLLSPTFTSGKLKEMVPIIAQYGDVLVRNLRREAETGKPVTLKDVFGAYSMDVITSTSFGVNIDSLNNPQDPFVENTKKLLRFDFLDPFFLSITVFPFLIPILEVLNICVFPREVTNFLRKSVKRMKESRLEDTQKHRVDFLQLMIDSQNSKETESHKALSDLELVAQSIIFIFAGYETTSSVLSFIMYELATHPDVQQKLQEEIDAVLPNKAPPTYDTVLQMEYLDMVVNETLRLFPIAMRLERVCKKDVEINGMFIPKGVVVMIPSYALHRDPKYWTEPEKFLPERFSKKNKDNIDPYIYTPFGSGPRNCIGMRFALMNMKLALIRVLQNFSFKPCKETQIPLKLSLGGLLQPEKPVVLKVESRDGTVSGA
Glucocorticoid receptor (Homo sapiens), sequence (P04150 whole entry, looked up, the tested form may be a part): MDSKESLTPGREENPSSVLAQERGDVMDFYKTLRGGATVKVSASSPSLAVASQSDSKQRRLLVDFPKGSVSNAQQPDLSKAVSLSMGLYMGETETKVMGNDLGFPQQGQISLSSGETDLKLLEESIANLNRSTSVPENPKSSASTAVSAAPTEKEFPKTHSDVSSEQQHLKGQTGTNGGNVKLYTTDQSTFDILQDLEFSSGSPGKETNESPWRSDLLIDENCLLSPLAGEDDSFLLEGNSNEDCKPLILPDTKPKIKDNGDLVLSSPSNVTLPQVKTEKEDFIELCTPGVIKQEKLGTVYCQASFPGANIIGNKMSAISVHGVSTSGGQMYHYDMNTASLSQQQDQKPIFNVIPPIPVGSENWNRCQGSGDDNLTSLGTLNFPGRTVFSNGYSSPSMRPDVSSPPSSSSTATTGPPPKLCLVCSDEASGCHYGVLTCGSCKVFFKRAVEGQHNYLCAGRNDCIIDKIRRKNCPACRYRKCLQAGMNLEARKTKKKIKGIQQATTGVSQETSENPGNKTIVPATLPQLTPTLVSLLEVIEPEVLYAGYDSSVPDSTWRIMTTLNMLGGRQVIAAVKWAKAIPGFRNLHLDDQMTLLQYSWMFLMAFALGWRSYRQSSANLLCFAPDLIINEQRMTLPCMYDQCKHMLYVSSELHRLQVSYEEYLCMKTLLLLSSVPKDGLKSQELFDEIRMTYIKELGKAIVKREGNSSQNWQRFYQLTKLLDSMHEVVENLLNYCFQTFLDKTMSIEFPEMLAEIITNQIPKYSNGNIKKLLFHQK
Lysosomal acid glucosylceramidase (Homo sapiens), sequence (P04062 whole entry, looked up): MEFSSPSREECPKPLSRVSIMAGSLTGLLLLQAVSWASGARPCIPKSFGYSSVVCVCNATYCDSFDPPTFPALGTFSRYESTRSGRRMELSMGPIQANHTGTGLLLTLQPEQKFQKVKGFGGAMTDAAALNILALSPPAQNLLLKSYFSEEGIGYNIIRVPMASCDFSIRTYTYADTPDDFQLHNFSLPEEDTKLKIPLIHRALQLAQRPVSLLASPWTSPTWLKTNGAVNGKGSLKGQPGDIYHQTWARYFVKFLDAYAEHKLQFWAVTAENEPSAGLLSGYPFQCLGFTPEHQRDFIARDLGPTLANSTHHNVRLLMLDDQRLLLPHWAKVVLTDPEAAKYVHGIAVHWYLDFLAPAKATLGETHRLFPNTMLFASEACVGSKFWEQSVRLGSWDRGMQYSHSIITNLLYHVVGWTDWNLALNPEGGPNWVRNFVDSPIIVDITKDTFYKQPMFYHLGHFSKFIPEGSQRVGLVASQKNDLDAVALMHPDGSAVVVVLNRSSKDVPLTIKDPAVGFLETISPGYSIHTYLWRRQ
Cytochrome P450 2C19 (Homo sapiens), sequence (P33261 whole entry, looked up): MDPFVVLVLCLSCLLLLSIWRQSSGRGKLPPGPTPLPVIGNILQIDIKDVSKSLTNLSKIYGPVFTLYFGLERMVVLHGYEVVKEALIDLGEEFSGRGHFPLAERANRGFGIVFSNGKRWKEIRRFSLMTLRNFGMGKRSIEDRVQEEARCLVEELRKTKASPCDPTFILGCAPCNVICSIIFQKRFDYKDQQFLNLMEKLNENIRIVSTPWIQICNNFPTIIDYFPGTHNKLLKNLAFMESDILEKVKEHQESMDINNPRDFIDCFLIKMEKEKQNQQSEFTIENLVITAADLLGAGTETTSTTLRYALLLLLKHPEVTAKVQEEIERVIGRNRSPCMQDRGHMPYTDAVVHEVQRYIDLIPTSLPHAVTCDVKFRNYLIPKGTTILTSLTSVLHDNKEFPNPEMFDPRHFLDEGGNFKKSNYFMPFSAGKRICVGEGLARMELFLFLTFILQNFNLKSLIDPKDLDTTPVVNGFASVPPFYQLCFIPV

O=C(CSc1nc2ccc([N+](=O)[O-])cc2s1)c1ccc2ccccc2c1
inactive: Potency [1] > 11.4 µM | activity change, negative = inhibition [2] -4.94% | activity change, negative = inhibition [3] 9.35% | activity, negative = inhibition [4] 8.96% | Potency [5] > 46 µM | Potency [6] > 9.22 µM | Potency [7] | Potency [8] | Potency [9]

NC[C@@H](O)CSCc1ccc(Cl)cc1
active: Potency [10] 3.16 µM
inactive: Potency [1] > 11.4 µM | activity change, negative = inhibition [2] -2.84% | activity change, negative = inhibition [3] 21.3% | activity, negative = inhibition [4] 0.417% | Potency [5] > 46 µM | Potency [6] > 9.22 µM | Potency [7] | Potency [8]

c1ccc2nc(CC[C@@H]3CCCCN3)ccc2c1
inactive: Potency [1] > 11.4 µM | activity change, negative = inhibition [2] 7.07% | activity change, negative = inhibition [3] -3.97% | activity, negative = inhibition [4] -5.39% | Potency [5] > 46 µM | Potency [6] > 9.22 µM | Potency [7] | Potency [8] | activation [11] -14.2%

OCCCNCc1ccccn1
inactive: Potency [1] > 11.4 µM | activity change, negative = inhibition [2] -3.7% | activity change, negative = inhibition [3] 5.11% | activity, negative = inhibition [4] 5.98% | Potency [5] > 46 µM | Potency [6] > 9.22 µM | Potency [7] | Potency [8] | activation [11] 12.2%

COc1ccc(N(CC(=O)O)N=O)cc1
inactive: Potency [1] > 11.4 µM | activity change, negative = inhibition [2] 1.5% | activity change, negative = inhibition [3] 11.2% | activity, negative = inhibition [4] 2.83% | Potency [5] > 46 µM | Potency [6] > 9.22 µM | Potency [7] | Potency [8] | Potency [12] | activation [11] 10.3%

CC(C)(C)c1ccc(O)c(CN(Cc2cc(C(C)(C)C)ccc2O)C2CCCCC2)c1
inactive: Potency [1] > 11.4 µM | activity change, negative = inhibition [2] 5.42% | activity change, negative = inhibition [3] -3.2% | activity, negative = inhibition [4] 6.32% | Potency [5] > 46 µM | Potency [6] > 9.22 µM | Potency [7] | Potency [8]
active: Potency [10] 0.501 µM | Potency [12] 1.58 µM

Cc1ccc(CSC(N)=Nc2ccccc2)cc1C
active: Potency [10] 0.794 µM | Potency [12] 2 µM
inactive: Potency [1] > 11.4 µM | activity change, negative = inhibition [2] 6.56% | activity change, negative = inhibition [3] -3.46% | activity, negative = inhibition [4] -10.5% | Potency [5] > 46 µM | Potency [6] > 9.22 µM | Potency [7] | Potency [8] | Potency [9]

CC1(C)[C@@H]2CC[C@@]1(CS(=O)(=O)Nc1ccccc1)C(=O)C2
inactive: Potency [1] > 11.4 µM | activity change, negative = inhibition [2] -11.4% | activity change, negative = inhibition [3] 4.16% | activity, negative = inhibition [4] -7% | Potency [5] > 46 µM | Potency [6] > 9.22 µM | Potency [7] | Potency [8]
active: Potency [12] 2 µM

c1ccc(-c2nnn(CCN3CCCCC3)n2)cc1
inactive: Potency [1] > 11.4 µM | activity change, negative = inhibition [2] 10.5% | activity change, negative = inhibition [3] -5.15% | activity, negative = inhibition [4] 1.18% | Potency [5] > 46 µM | Potency [6] > 9.22 µM | Potency [7] | Potency [8] | activation [11] -4.81%
active: Potency [12] 1.26 µM

O=c1cc(N=Nc2ccc(O)cc2)[nH]c(=O)[nH]1
inactive: Potency [1] > 11.4 µM | activity change, negative = inhibition [2] -6.46% | activity change, negative = inhibition [3] -4.22% | activity, negative = inhibition [4] 4.24% | Potency [5] > 46 µM | Potency [6] > 9.22 µM | Potency [7] | Potency [8] | activation [11] -26.3%

C[C@H](C(=O)c1ccncc1)c1ccccn1
inactive: Potency [1] > 11.4 µM | activity change, negative = inhibition [2] 0.391% | activity change, negative = inhibition [3] -8.81% | activity, negative = inhibition [4] 8.11% | Potency [5] > 46 µM | Potency [6] > 9.22 µM | Potency [7] | Potency [8] | Potency [9]

Clc1ccccc1C(Nc1ncccn1)Nc1ncccn1
inactive: Potency [1] > 11.4 µM | activity change, negative = inhibition [2] 4.25% | activity change, negative = inhibition [3] 3.12% | activity, negative = inhibition [4] 3.77% | Potency [5] > 46 µM | Potency [6] > 9.22 µM | Potency [7] | Potency [8] | Potency [12]

CC(C)(C)c1c2c(c(C(C)(C)C)c3c1OCN(Cc1ccccc1)C3)OCN(Cc1ccccc1)C2
inactive: Potency [1] > 11.4 µM | activity change, negative = inhibition [2] 0.594% | activity change, negative = inhibition [3] 0.0878% | activity, negative = inhibition [4] -2.37% | Potency [5] > 46 µM | Potency [6] > 9.22 µM | Potency [7] | Potency [8] | Potency [12]

NS(=O)(=O)c1cc(C(=O)O)c(Cl)c([N+](=O)[O-])c1Cl
inactive: Potency [1] > 11.4 µM | activity change, negative = inhibition [2] 10.9% | activity change, negative = inhibition [3] 18.5% | activity, negative = inhibition [4] 13.1% | Potency [5] > 46 µM | Potency [6] > 9.22 µM | Potency [7] | Potency [8] | Potency [10] | Potency [12]
